Measured values: the supplement of paper PMC10849652
Targets with a hit are over-represented here; the source holds about 8,800 in all. About 0.5% of all pairs of compound and target were hits.

Legend:
Experiment in all cases: log2 fold change, soluble protein after heating vs DMSO (PISA); higher = thermal stabilisation; K562 lysate, 10 uM; active = over 0.2 and 3.5 SD of the protein, either way, in both replicates (recomputed)
lapatinib = compound: CS(=O)(=O)CCNCc1ccc(-c2ccc3ncnc(Nc4ccc(OCc5cccc(F)c5)c(Cl)c4)c3c2)o1 [lapatinib]
Method in brief: (§1)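 Dounce homogenisation of K562 pellets in PBS pH 7.4 with 1 mM MgCl2 produced a crude extract, used at 1 mg/mL protein. Exposure to 10 μM compound lasted 30 min, and aliquots were then heated for 3 min across 48°C-58°C, pooled and brought to 0.5% NP-40 at 4°C. The supernatant after 21,000xg for 90 min was quantified by TMTpro 16plex LC-MS/MS with channel sums equalised. Duplicate values are given as log-two fold change in thermal stability relative to solvent controls.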

pictilisib = compound: CS(=O)(=O)N1CCN(Cc2cc3nc(-c4cccc5[nH]ncc45)nc(N4CCOCC4)c3s2)CC1 [pictilisib]
Method in brief: as §1

crizotinib = compound: C[C@@H](Oc1cc(-c2cnn(C3CCNCC3)c2)cnc1N)c1c(Cl)ccc(F)c1Cl [crizotinib]
Method in brief: as §1

[1] = compound: C[C@H](C1=CC=C(C=C1)C(=O)NC2=C3C=CNC3=NC=C2)N
Method in brief: as §1

duvelisib = compound: C[C@H](Nc1ncnc2nc[nH]c12)c1cc2cccc(Cl)c2c(=O)n1-c1ccccc1 [duvelisib]
Method in brief: as §1

gandotinib = compound: Cc1cc(Nc2cc(CN3CCOCC3)c3nc(C)c(Cc4ccc(Cl)cc4F)n3n2)n[nH]1 [gandotinib]
Method in brief: as §1

tozasertib = compound: Cc1cc(Nc2cc(N3CCN(C)CC3)nc(Sc3ccc(NC(=O)C4CC4)cc3)n2)n[nH]1 [tozasertib]
Method in brief: as §1

doramapimod = compound: Cc1ccc(-n2nc(C(C)(C)C)cc2NC(=O)Nc2ccc(OCCN3CCOCC3)c3ccccc23)cc1 [doramapimod]
Method in brief: as §1

bafetinib = compound: Cc1ccc(NC(=O)c2ccc(CN3CC[C@H](N(C)C)C3)c(C(F)(F)F)c2)cc1Nc1nccc(-c2cncnc2)n1 [bafetinib]
Method in brief: as §1

[2] = compound: Cc1cccc(CC(=O)N2CCc3c2ccc(-c2cn(C)c4ncnc(N)c24)c3F)n1
Method in brief: as §1

nilotinib = compound: Cc1cn(-c2cc(NC(=O)c3ccc(C)c(Nc4nccc(-c5cccnc5)n4)c3)cc(C(F)(F)F)c2)cn1 [nilotinib]
Method in brief: as §1

[3] = compound: Cc1nc(Nc2n[nH]c3c2CN(C(=O)N[C@H](CN(C)C)c2ccccc2)C3(C)C)c2sccc2n1
Method in brief: as §1

dasatinib = compound: Cc1nc(Nc2ncc(C(=O)Nc3c(C)cccc3Cl)s2)cc(N2CCN(CCO)CC2)n1 [dasatinib]
Method in brief: as §1

[4] = compound: Cc1ncc(-c2ccnc(Nc3ccc(S(C)(=O)=O)cc3)n2)n1C(C)C
Method in brief: as §1

[5] = compound: Cn1cc(-c2ccc3c(c2)CCN3C(=O)Cc2cccc(C(F)(F)F)c2)c2c(N)ncnc21
Method in brief: as §1

quisinostat = compound: Cn1cc(CNCC2CCN(c3ncc(C(=O)NO)cn3)CC2)c2ccccc21 [quisinostat]
Method in brief: as §1

tipifarnib = compound: Cn1cncc1[C@@](N)(c1ccc(Cl)cc1)c1ccc2c(c1)c(-c1cccc(Cl)c1)cc(=O)n2C [tipifarnib]
Method in brief: as §1

[6] = compound: NC(=O)Nc1cc(-c2cccc(F)c2)sc1C(=O)N[C@H]1CCCNC1
Method in brief: as §1

[7] = compound: NC(=O)c1cnc(N[C@@H]2CCCC[C@@H]2N)nc1Nc1cccc(-n2nccn2)c1
Method in brief: as §1

[8] = compound: NC1(c2ccc(-c3nc4ccn5c(=O)[nH]nc5c4cc3-c3ccccc3)cc2)CCC1
Method in brief: as §1

Measured: log2 fold change

ANXA1 (UniProt P04083)
inactive: lapatinib 0.005 | pictilisib 0.013 | crizotinib 0.018 | [1] -0.013 | duvelisib 0.016 | gandotinib -0.005 | tozasertib 0.012 | doramapimod 0.008 | bafetinib 0.038 | [2] 0.028 | nilotinib -0.01 | [3] -0.009 | dasatinib -0.009 | [4] -0.006 | [5] -0.006 | quisinostat 0.034 | tipifarnib 0.026 | [6] -0.015 | [7] 0.003 | [8] 0.009

ALKBH4 (UniProt Q9NXW9)
UniProt Q9NXW9, sequence (Q9NXW9 whole entry, looked up): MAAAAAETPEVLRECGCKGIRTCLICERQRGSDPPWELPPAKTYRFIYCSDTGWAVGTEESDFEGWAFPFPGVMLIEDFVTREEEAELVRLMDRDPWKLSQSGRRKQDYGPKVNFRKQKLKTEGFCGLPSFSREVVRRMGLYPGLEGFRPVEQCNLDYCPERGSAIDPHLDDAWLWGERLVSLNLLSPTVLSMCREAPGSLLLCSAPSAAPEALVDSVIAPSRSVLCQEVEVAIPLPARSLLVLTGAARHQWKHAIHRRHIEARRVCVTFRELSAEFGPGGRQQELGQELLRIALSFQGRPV
inactive: lapatinib -0.02 | pictilisib 0.003 | crizotinib 0.04 | [1] -0.055 | duvelisib 0.035 | gandotinib -0.019 | tozasertib 0.047 | doramapimod -0.018 | bafetinib -0.108 | [2] -0.028 | nilotinib -0.053 | [3] -0.05 | dasatinib -0.028 | [4] -0.008 | [5] 0.007 | quisinostat -0.01 | tipifarnib 0.023 | [6] 0.023 | [7] -0.013 | [8] 0.047

ARAP1 (UniProt Q96P48)
UniProt Q96P48, sequence (Q96P48 whole entry, looked up): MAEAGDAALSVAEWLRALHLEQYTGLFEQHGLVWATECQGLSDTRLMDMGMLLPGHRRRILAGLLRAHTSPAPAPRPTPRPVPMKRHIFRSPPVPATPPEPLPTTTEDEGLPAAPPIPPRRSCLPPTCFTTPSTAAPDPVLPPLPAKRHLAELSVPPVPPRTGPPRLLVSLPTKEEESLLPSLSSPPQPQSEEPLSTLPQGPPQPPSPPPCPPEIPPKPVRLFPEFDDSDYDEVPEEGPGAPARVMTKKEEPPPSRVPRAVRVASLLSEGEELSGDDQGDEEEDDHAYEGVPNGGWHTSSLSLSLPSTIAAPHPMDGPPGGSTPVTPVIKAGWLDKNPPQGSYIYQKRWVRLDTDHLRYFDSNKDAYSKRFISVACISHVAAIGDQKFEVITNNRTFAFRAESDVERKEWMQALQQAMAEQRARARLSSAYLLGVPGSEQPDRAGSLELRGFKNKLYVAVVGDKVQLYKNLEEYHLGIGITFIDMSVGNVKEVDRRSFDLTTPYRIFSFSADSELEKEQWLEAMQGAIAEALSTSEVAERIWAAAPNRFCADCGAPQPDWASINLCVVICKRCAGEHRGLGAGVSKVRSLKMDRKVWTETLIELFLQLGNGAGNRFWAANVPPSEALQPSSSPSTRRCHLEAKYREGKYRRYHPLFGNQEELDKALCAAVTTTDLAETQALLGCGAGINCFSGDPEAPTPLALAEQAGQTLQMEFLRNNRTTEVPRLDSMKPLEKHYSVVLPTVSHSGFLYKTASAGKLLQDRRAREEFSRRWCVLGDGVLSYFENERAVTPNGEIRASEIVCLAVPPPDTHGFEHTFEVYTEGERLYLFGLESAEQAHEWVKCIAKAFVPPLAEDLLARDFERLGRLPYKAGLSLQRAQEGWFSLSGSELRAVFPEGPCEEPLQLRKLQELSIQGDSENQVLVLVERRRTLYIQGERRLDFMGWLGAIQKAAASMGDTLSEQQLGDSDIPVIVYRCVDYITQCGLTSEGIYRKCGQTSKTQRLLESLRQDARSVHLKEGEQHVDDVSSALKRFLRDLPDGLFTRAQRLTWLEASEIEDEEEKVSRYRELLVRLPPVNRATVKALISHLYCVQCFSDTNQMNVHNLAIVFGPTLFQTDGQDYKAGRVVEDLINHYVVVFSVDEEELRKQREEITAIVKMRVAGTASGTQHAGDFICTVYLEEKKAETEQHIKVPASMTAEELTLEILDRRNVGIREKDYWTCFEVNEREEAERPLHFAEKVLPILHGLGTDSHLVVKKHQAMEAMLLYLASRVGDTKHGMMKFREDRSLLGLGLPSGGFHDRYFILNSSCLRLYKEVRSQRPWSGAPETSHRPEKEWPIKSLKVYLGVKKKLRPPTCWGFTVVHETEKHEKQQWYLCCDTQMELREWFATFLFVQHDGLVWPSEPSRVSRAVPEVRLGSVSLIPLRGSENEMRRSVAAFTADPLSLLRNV
inactive: lapatinib -0.022 | pictilisib -0.046 | crizotinib -0.065 | [1] -0.03 | duvelisib -0.002 | gandotinib 0.014 | tozasertib -0.005 | doramapimod 0.063 | bafetinib -0.016 | [2] 0.034 | nilotinib -0.009 | [3] -0.029 | dasatinib -0.036 | [4] -0.032 | [5] 0.013 | quisinostat -0.072 | tipifarnib -0.041 | [6] 0.029 | [7] 0.006 | [8] 0.003

AHCYL1 (UniProt O43865)
inactive: lapatinib -0.001 | pictilisib 0.008 | crizotinib -0.028 | [1] -0.012 | duvelisib 0.043 | gandotinib -0.067 | tozasertib -0.031 | doramapimod 0.013 | bafetinib -0.047 | [2] 0.001 | nilotinib -0.077 | [3] -0.011 | dasatinib -0.015 | [4] 0.021 | [5] 0.02 | quisinostat -0.079 | tipifarnib -0.001 | [6] 0.066 | [7] -0.005 | [8] -0.087

ARFGAP1 (UniProt Q8N6T3)
UniProt Q8N6T3, sequence (Q8N6T3 whole entry, looked up): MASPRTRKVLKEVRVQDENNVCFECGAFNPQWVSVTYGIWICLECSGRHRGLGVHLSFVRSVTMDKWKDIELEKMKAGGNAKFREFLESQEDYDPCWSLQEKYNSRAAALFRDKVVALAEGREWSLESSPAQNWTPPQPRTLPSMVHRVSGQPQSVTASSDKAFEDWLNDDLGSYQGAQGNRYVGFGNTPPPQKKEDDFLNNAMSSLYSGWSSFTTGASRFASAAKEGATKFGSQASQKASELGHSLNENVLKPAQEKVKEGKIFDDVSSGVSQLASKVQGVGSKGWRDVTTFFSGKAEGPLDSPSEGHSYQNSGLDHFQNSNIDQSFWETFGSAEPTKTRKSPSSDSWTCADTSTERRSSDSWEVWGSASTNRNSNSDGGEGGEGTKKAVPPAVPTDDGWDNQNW
inactive: lapatinib 0.002 | pictilisib 0.175 | crizotinib 0.031 | [1] -0.077 | duvelisib -0.054 | tozasertib -0.011 | doramapimod 0.202 | bafetinib -0.157 | [2] 0.202 | nilotinib 0.159 | [3] 0.1 | dasatinib -0.03 | [4] -0.016 | [5] -0.043 | quisinostat -0.004 | [6] 0.063 | [7] -0.032 | [8] -0.111
active: gandotinib 1.08 | tipifarnib -0.475

AMPD3 isoform 4 (UniProt Q01432)
UniProt Q01432, sequence (Q01432 whole entry, looked up): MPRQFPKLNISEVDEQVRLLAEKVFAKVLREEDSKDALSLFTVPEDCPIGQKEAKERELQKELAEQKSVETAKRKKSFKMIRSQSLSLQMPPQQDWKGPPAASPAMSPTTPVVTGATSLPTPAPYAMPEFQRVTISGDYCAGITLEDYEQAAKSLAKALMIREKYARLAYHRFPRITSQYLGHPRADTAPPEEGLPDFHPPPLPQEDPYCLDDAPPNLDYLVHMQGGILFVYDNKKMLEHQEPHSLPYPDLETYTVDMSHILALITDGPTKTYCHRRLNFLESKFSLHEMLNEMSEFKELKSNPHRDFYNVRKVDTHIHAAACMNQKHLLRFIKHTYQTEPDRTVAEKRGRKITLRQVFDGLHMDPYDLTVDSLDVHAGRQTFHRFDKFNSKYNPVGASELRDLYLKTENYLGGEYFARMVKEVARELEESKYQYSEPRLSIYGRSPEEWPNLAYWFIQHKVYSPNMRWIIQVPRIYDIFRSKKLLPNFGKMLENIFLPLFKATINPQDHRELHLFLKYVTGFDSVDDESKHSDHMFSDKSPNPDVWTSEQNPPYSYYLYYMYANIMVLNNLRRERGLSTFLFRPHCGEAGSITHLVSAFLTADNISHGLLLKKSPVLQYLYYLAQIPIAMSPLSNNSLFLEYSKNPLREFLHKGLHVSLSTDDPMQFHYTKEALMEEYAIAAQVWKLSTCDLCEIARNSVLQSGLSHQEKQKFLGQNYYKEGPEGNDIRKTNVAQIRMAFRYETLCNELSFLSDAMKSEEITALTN
inactive: lapatinib 0.037 | pictilisib -0.015 | crizotinib 0.014 | [1] 0.109 | duvelisib -0.053 | gandotinib -0.057 | tozasertib 0.001 | doramapimod 0.002 | bafetinib -0.002 | [2] -0.047 | nilotinib -0.002 | [3] 0.027 | dasatinib 0.014 | [4] -0.021 | [5] -0.013 | quisinostat 0.038 | tipifarnib 0.032 | [6] -0.012 | [7] -0.017 | [8] 0.012

ADK (UniProt P55263)
UniProt P55263, sequence (P55263 whole entry, looked up): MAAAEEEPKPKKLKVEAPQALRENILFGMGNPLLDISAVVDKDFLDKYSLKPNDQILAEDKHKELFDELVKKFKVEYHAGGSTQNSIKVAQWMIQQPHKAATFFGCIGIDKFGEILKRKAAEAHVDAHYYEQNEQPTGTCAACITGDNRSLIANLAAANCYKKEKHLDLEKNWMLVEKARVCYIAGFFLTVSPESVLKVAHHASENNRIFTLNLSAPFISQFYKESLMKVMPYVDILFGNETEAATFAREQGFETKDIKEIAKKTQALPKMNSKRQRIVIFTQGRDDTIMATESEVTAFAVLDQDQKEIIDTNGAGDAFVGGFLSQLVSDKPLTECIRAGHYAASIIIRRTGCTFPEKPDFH
active: gandotinib 0.532
inactive: lapatinib 0.154 | pictilisib 0.169 | crizotinib 0.235 | [1] -0.007 | duvelisib 0.059 | tozasertib -0.005 | doramapimod 0.014 | bafetinib 0.292 | [2] -0.064 | nilotinib -0.028 | [3] 0.075 | dasatinib 0.463 | [4] 0.046 | [5] -0.005 | quisinostat -0.062 | tipifarnib 0.324 | [6] -0.023 | [7] -0.015 | [8] 0.016

ARHGEF2 (UniProt Q92974)
UniProt Q92974, sequence (Q92974 whole entry, looked up): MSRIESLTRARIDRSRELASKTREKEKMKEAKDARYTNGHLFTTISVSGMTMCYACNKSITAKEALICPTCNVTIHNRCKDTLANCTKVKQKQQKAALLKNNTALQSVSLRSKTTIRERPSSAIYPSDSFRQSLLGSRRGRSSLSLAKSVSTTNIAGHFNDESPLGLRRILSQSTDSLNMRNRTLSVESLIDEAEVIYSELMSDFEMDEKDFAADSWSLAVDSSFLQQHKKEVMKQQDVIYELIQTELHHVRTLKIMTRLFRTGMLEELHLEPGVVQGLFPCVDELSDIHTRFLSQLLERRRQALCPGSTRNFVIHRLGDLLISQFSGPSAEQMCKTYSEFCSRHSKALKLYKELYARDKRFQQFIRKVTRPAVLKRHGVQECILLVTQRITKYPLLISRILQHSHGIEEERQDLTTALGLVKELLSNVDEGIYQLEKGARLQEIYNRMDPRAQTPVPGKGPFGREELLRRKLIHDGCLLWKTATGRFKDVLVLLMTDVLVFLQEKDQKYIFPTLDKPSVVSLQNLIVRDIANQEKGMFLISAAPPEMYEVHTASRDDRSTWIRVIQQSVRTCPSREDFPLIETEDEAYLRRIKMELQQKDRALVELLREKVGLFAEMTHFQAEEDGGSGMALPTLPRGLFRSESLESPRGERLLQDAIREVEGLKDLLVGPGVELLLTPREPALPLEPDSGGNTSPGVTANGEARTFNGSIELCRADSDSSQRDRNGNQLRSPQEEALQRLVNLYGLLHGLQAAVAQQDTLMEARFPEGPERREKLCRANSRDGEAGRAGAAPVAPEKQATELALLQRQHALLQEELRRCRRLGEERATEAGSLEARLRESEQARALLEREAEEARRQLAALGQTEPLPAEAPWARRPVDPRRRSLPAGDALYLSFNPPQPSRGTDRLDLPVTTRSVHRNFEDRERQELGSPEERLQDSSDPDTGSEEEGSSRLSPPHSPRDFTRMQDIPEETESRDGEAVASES
inactive: lapatinib 0.014 | pictilisib 0.005 | crizotinib -0.016 | [1] 0.006 | duvelisib -0.017 | gandotinib 0.025 | tozasertib 0.018 | doramapimod 0.089 | bafetinib -0.045 | [2] 0.04 | nilotinib 0.014 | [3] -0.01 | dasatinib -0.01 | [4] -0.025 | [5] 0.013 | quisinostat -0.048 | tipifarnib -0.04 | [6] 0.006 | [7] -0.008 | [8] 0.013

ACLY (UniProt P53396)
inactive: lapatinib -0.011 | pictilisib -0.009 | crizotinib -0.005 | [1] -0.025 | duvelisib 0.012 | gandotinib 0.01 | tozasertib 0.003 | doramapimod 0.015 | bafetinib 0.008 | [2] 0.013 | nilotinib -0.005 | [3] -0.016 | dasatinib -0.026 | [4] -0.005 | [5] 0.021 | quisinostat 0.002 | tipifarnib 0.016 | [6] -0.004 | [7] 0.018 | [8] 0.014

AKT2 (UniProt P31751)
inactive: lapatinib -0.022 | pictilisib 0.005 | crizotinib 0.015 | [1] -0.007 | duvelisib -0.005 | gandotinib -0.022 | tozasertib 0.033 | doramapimod -0.015 | bafetinib 0.051 | [2] -0.036 | nilotinib -0.013 | [3] -0.004 | dasatinib 0.003 | [4] -0.008 | [5] 0.005 | quisinostat 0.001 | tipifarnib 0.017 | [6] 0.019 | [7] -0.015
active: [8] 0.559

AGPS (UniProt O00116)
UniProt O00116, sequence (O00116 whole entry, looked up): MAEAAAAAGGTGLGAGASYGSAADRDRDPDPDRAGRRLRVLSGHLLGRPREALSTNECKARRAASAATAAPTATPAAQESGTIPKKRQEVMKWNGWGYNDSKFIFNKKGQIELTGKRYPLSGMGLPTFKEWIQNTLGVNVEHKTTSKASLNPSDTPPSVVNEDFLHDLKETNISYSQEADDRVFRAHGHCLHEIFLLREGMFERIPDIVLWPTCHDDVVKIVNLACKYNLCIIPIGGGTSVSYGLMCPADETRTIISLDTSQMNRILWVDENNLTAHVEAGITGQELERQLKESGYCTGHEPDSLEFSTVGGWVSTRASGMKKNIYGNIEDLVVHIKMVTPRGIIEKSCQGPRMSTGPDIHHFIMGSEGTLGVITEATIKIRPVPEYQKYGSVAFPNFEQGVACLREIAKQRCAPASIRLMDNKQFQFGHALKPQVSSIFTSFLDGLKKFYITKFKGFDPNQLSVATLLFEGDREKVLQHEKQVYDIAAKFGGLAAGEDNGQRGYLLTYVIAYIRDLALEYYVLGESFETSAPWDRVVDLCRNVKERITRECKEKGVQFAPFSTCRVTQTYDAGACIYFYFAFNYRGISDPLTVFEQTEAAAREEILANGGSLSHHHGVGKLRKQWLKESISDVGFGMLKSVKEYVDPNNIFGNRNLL
inactive: lapatinib -0.017 | pictilisib -0.049 | crizotinib -0.02 | [1] -0.033 | duvelisib -0.011 | gandotinib 0.019 | tozasertib 0.015 | doramapimod 0.025 | bafetinib 0.002 | [2] 0.083 | nilotinib -0.014 | [3] -0.021 | dasatinib -0.033 | [4] 0.05 | [5] 0.008 | quisinostat 0.064 | tipifarnib -0.015 | [6] 0.014 | [7] 0.004 | [8] 0.003

ABHD17A isoform 2 (UniProt Q96GS6)
inactive: lapatinib -0.034 | pictilisib -0.044 | crizotinib 0.017 | [1] -0.074 | duvelisib 0.01 | gandotinib 0.139 | tozasertib 0.019 | doramapimod 0.044 | bafetinib 0.019 | [2] 0.065 | nilotinib 0.062 | [3] 0.038 | dasatinib -0.141 | [4] 0.096 | [5] 0.017 | quisinostat -0.09 | tipifarnib 0.097 | [6] -0.007 | [7] 0.008 | [8] 0.007

ALDH18A1 (UniProt P54886)
inactive: lapatinib -0.052 | pictilisib -0.063 | crizotinib -0.034 | [1] 0.001 | duvelisib -0.017 | gandotinib -0.064 | tozasertib 0.002 | doramapimod 0.047 | bafetinib -0.006 | [2] 0.018 | nilotinib 0 | [3] -0.023 | dasatinib -0.027 | [4] -0.004 | [5] 0.007 | quisinostat -0.06 | tipifarnib -0.001 | [6] 0.025 | [7] 0.023 | [8] -0.019

ANXA2 isoform 2 (UniProt P07355)
inactive: lapatinib 0.009 | pictilisib -0.005 | crizotinib 0.029 | [1] 0.017 | duvelisib -0.028 | gandotinib 0.008 | tozasertib -0.001 | doramapimod -0.024 | bafetinib 0.065 | [2] -0.041 | nilotinib 0.035 | [3] -0.016 | dasatinib 0.048 | [4] 0.003 | [5] -0.017 | quisinostat 0.064 | tipifarnib 0.016 | [6] -0.018 | [7] -0.015 | [8] 0.022

ACYP1 (UniProt P07311)
UniProt P07311, sequence (P07311 whole entry, looked up): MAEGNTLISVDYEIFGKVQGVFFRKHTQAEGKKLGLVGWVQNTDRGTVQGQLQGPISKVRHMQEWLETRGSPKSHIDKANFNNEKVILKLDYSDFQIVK
active: [1] 0.236
inactive: lapatinib -0.001 | pictilisib -0.044 | crizotinib 0.024 | duvelisib 0.005 | gandotinib -0.051 | tozasertib 0.016 | doramapimod 0.009 | bafetinib 0.005 | [2] -0.091 | nilotinib -0.014 | [3] 0.019 | dasatinib 0.022 | [4] -0.028 | [5] 0.014 | quisinostat 0.024 | tipifarnib 0.019 | [6] -0.029 | [7] -0.013 | [8] 0.039

AP5B1 (UniProt Q2VPB7)
active: [6] 0.324
inactive: lapatinib 0.095 | pictilisib -0.046 | crizotinib 0.069 | [1] 0.034 | duvelisib -0.012 | gandotinib -0.092 | tozasertib -0.028 | doramapimod 0.272 | bafetinib -0.056 | [2] 0.047 | nilotinib 0.001 | [3] -0.033 | dasatinib 0.065 | [4] -0.053 | [5] -0.072 | quisinostat -0.027 | tipifarnib -0.087 | [7] -0.023 | [8] -0.036
